# Results: the OligoGym collection
# Target: MON2
# Assay: pooled miR-30 sensor sort-seq; sequence = guide strand
# Details: shRNA
# Further: reference of the scale not given here.
row,Sequence,sensor-assay potency score (higher = more potent)
1,TACAATATCACGAAAAACCTTG,-0.21
2,TAGTGTTGAAGATCCTTGCTAC,0.514
3,TAGAAAATCTGTCACAACCAAC,-1.49
4,AACATCTACAACTATTTGCAGG,-1.11
5,TAAACTAATATTGAGTTCTTGG,-0.234

# Target: MOV10
# Assay: as above
# Details: shRNA
row,Sequence,sensor-assay potency score (higher = more potent)
1,TTCACCTTGAAGGTCAGCCCAT,-0.593
2,TTGAGTTTCACATCTGAGGGCA,0.674
3,TTGATCTCTGCGATCTCCTTAG,-0.607
4,TTCAGGTAGGAAGTCACTGTGG,-0.627
5,AAGCTGATCTTGAAGTCGCGGT,0.0595
6,TTAATTGCCTCCACTAACGTGA,0.283
7,TTGTACAGGGAGTTGTAGGTGA,0.0022
8,TTTCTTTACAGAACTCCAGGAA,-0.0759
9,TATTCCTGCAGCTTCTTCTTGG,0.321
10,TAACGTGACAGTCTTGCCGGTG,-0.472
11,TTGAAGGTAAAGTTCACCTTGA,0.564
12,TTCTTCTACTGAACCCACCTTC,-0.0526

# Target: MPDU1
# Assay: as above
# Details: shRNA
row,Sequence,sensor-assay potency score (higher = more potent)
1,TGAATGGAAGTGAAGATTCGGG,-0.586
2,TTTCTAAGGATCTGGATCCATC,-1.09
3,ATGCTGTAGACCATGGTCCCAG,-1.15
4,TTGGTCGTAGCATTTCTCAGGT,0.125
5,TAATAGTACATGTACAGGGCTT,-0.0728
6,TAGTGCATGACCAGGAAGCAGA,-0.943
7,TAAAAGAATCGGCACGAGCAGC,-0.833
8,TTACACAGCTGGAAATTGCTGC,0.224
9,TCCTCTGTAGTGCATGACCAGG,-1.87
10,TTTCACAGTCTGTCCTCTGTAG,0.208
11,TTCCACTAAAAGAAAACCCTGG,0.439
12,TTTCTCAGGTAAAAGAATCGGC,0.459

# Target: MPG
# Assay: as above
# Details: shRNA
row,Sequence,sensor-assay potency score (higher = more potent)
1,TGGTCGAAGAACTCCAACCCCA,-1.62
2,TCATGCAGAAGTACATGCCGTA,0.083
3,TACAGCTTCATCCTGTGCCAGG,-1.03
4,TCTGTCGACCACACTGACCCAG,-0.682
5,TCTAGCTGGTCGCTGCTTCTTT,-0.646
6,TAAATGATGTACACGTACAGGG,-0.261
7,TTCATGCAGAAGTACATGCCGT,-0.872
8,TTCTTTTGCCCCATCCGTCGGC,-0.549
9,TGCTCTAGCTGGTCGCTGCTTC,-0.856
10,TCGACCACACTGACCCAGGGGC,-0.746
11,TAGCTGGTCGCTGCTTCTTTTG,-2.15
